For 11 compounds, growth results are on record in PubChem BioAssay (NCI).

Several values for one entry are separate records, joined by “and”; a condition that tells them apart may be missing. Identical values can stand only once. The panel holds about 83,000 compounds, 20% with a hit somewhere; the sample as a whole holds those more often.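 48-hour exposure, single concentration, 96-well plates; percent growth endpoint where 0 means no net growth. Active: below 10.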 Activity calls are given as the source filed them.

Common to all, as to assay: NCI-60 one-dose screen, 48 h (100 = growth as untreated, 0 = no growth, -100 = all killed)
Holding throughout (conditions): 10 µM unless noted

The test system of experiment [1] is SR leukemia.
For experiment [2], the system named is RPMI-8226 leukemia.
Experiment [3] has as its system OVCAR-8 ovarian.
For experiment [4], the system named is OVCAR-5 ovarian.
The test system of experiment [5] is OVCAR-4 ovarian.
Experiment [6] deals with SK-OV-3 ovarian.
For experiment [7], the system named is IGROV1 ovarian.
In experiment [8] the test system is OVCAR-3 ovarian.
For experiment [9], the system named is HS 578T breast.
Experiment [10] has as its system NCI/ADR-RES ovarian.

`CCCc1cc2cc(-n3nc(CC)c4c3CC(C)(C)CC4=O)cc(NC3CCC(O)CC3)c2c(=O)[nH]1` (stereo not given): the growth is 0.947% (active) in [1]; 12.4% (inactive) in experiment [2]; 21.9% (inactive) in [3]; 35.2% (inactive) in experiment [4]; 64.9% (inactive) in experiment [5]; 27.2% (inactive) in experiment [6]. Besides, the growth in experiment [7] is 25.4% (inactive); in experiment [8] it was 46.7% (inactive); in experiment [9], 16.1% (inactive); in [10], 39.9% (inactive).

With `CCCCCCCCCC(=O)NC(C)(C)C(=O)N1CCC[C@H]1C(=O)N[C@@H](CC(C)C)C(=O)N[C@@](C)(CC)C(=O)N[C@@H](CCC(N)=O)C(=O)N[C@H](CCC(N)=O)C(=O)NC(C)(C)C(=O)NC(C)(C)C(=O)N[C@@H](CCC(N)=O)C(=O)N[C@H](CC(C)C)C(=O)N[C@H](CO)CC(C)C`, the growth in experiment [1] was -77.5% (active) and 1.34% (active); in experiment [2] it was -67.5% (active) and -26% (active); in experiment [3], -86.4% (active) and -49.5% (active); in experiment [4], -97.7% (active) and -82.4% (active); in experiment [5], -20.8% (active) and 50.4% (inactive); in experiment [6], -70.9% (active) and 19.4% (inactive). The growth in experiment [7] was -87% (active) and 5.72% (active); in experiment [8], -23.8% (active); in experiment [9], -71.3% (active) and -59% (active); in experiment [10], -83% (active) and 0.971% (active).

In the case of `N#Cc1c(-c2cccs2)cc(-c2cnccn2)nc1SCC(=O)N/N=C/c1cccs1`, the growth is 74.7% (inactive) in experiment [1]; 25.1% (inactive) in [2]; 56.3% (inactive) in experiment [3]; 82.8% (inactive) in experiment [4]; 72.1% (inactive) in experiment [5]; 56.5% (inactive) in experiment [6]. Also, the growth in experiment [7] was 74.6% (inactive); in [8] it was 62.3% (inactive); in [9] it was 58.7% (inactive); in experiment [10] it was 52.9% (inactive).

For the compound `CN(C)S(=O)(=O)c1ccc(-c2nc(C(Cl)Cl)nc3cc(-c4ccccc4)nn23)cc1`, the growth in experiment [1] was 36.2% (inactive); in [2], 86.8% (inactive); in experiment [3] it was 60.7% (inactive); in [4] it was 90% (inactive); in experiment [5], 90.5% (inactive); in [6], 92.2% (inactive). In addition, the growth in [7] was 66% (inactive); in experiment [8] it was 93.5% (inactive); in experiment [9], 109% (inactive); in experiment [10] it was 69.5% (inactive).

Take `C#C[C@]1(O)CC[C@H]2[C@@H]3CC=C4c5sc(Nc6cccc(F)c6)nc5CC[C@]4(C)[C@H]3CC[C@@]21C`: the growth in [1] was 1.48% (active); in experiment [2], -31.8% (active); in [3] it was 43.8% (inactive); in [4] it was 57.5% (inactive); in experiment [5], 44.5% (inactive); in experiment [6] it was -10.6% (active). In addition, the growth in experiment [7] was 49.8% (inactive); in experiment [8], 27.4% (inactive); in experiment [9] it was -7.5% (active); in experiment [10] it was 37.9% (inactive).

For the compound `Cn1cc(-c2cc3ncnc(Nc4ccc(NC(=O)Nc5cc(C(C)(C)C)on5)cc4)c3s2)cn1`, the growth in [1] was 22.3% (inactive); in experiment [2] it was 5.73% (active); in experiment [3] it was 44.2% (inactive); in experiment [4], 30.4% (inactive); in [5], 41% (inactive); in experiment [6], 20.4% (inactive). For the same compound, the growth in experiment [7] was 19.8% (inactive); in experiment [8], 54.9% (inactive); in experiment [9], 14.9% (inactive); in experiment [10], 61.6% (inactive).

Consider `C=C(C)[C@@H]1CC[C@]2(C(=O)NC3CCCCC3)CC[C@]3(C)[C@H](CC[C@@H]4[C@@]5(C)CC[C@H](N)C(C)(C)[C@@H]5CC[C@]43C)[C@@H]12`, for which the growth is 1.36% (active) in [1]; 39% (inactive) in experiment [2]; 101% (inactive) in experiment [3]; 115% (inactive) in experiment [4]; 96.4% (inactive) in [5]; 117% (inactive) in experiment [6]. The growth in experiment [7] is 113% (inactive); in [8] it was 101% (inactive); in experiment [9] it was 95.8% (inactive); in experiment [10], 97.5% (inactive).

Take `O=C(CCCCCCNC(=O)C(O)(O)C(F)(F)F)Nc1ncc(-c2ccc(Br)cc2)s1`: the growth in experiment [1] was 8.24% (active); in experiment [2], 11.2% (inactive); in experiment [3], 1.13% (active); in [4] it was -2.49% (active); in [5], 21.8% (inactive); in experiment [6], -14.6% (active). The growth in [7] was -21.8% (active); in [8] it was -58.1% (active); in experiment [9] it was 16.6% (inactive); in experiment [10] it was -4.64% (active).

Regarding `O=C(CSc1nc2ccccc2c(=O)n1-c1ccc(Cl)cc1)N/N=C/c1ccc(Oc2ccc(Cl)cc2)cc1`, the growth in [1] is 32.9% (inactive); in [2], 24.7% (inactive); in experiment [3], 13.4% (inactive); in [4], 70.6% (inactive); in [5], 1.7% (active); in [6], 33.8% (inactive). In addition, the growth in experiment [7] was 20.6% (inactive); in experiment [8], 87.3% (inactive); in experiment [9], 21.4% (inactive); in experiment [10], 15.7% (inactive).

For `CC1=C(C)C(=O)C(Nc2cccc(C(F)(F)F)c2)=C(Br)C1=O`, the growth in experiment [1] is 26.1% (inactive); in [2], -10.8% (active); in [3], 97% (inactive); in experiment [4] it was 128% (inactive); in experiment [5], 81.4% (inactive); in experiment [6], 86% (inactive). In addition, the growth in [7] is 74.8% (inactive); in [8] it was 103% (inactive); in [9] it was 99.4% (inactive); in experiment [10], 103% (inactive).

As for `CC(=O)OC[C@@]12Oc3c(cccc3-c3ccc(O)c4c3O[C@]3(COC(C)=O)C(=C4O)C(=O)C[C@H](C)[C@@H]3OC(C)=O)C(O)=C1C(=O)C[C@H](C)[C@@H]2OC(C)=O`, the growth in experiment [1] is -7.02% (active); in experiment [2], -27.1% (active); in experiment [3] it was 15% (inactive); in [4], 27.6% (inactive); in [5] it was 5.47% (active); in experiment [6], -1.41% (active). In addition, the growth is 26.9% (inactive) in experiment [7], 11.6% (inactive) in experiment [8], -13.6% (active) in [9] and 24.7% (inactive) in [10].
